Source: PubChem (National Center for Advancing Translational Sciences (NCATS))
Sampled rows, rich in hits. Any-hit rate of the full collection: about 10%.
HP1b binding inh: HP1-beta chromodomain-methylated histone interaction inhibition; AlphaScreen HP1-beta / biotin-H3K9me3 peptide binding; Potency, µM (doses to about 114 µM), for inactives: at the top dose activity change, negative = inhibition, actives largely listed as inhibitors; 390,000 tested, 0.56% active; AID 540317; further: potency means the concentration at half of the fitted maximal effect; nearly all actives have a fitted effect of over 70% in size
Target sequence (P83916 whole entry, looked up): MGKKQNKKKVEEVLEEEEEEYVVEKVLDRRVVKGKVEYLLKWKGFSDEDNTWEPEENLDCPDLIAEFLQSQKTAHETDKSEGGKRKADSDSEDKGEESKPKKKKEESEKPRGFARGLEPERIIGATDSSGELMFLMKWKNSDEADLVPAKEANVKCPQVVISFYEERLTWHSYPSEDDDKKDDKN
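HP1-beta protein (50 nM final) preincubated 30 min at room temperature with biotinylated H3(1-18)K9me3 peptide (50 nM) in PBS pH 7.4, 0.01% Tween-20, then compound added for 30 min. AlphaScreen streptavidin donor/nickel chelate acceptor beads (10 ug/mL final), 30 min dark, luminescence read.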
Six1-Eya2 blk: inhibitors of human Six1/Eya2 interaction; Q15475+O00167; AlphaScreen GST-Six1/His-Eya2 binding, biochemical; active compounds read low; activity change, % (concentration not given with the values); 360,000 tested, 0.56% active; in the data active means activity change below about -65%; inconclusive means mostly about -30% to -63%; further: on the % scale 0 is the no-effect control and ±100 the full control effect
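AlphaScreen luminescence read after one hour at 37 °C in darkness. Pin-transferred compounds met GST-Six1 and His-Eya2 protein (5X stock 250 nM/500 nM) plus glutathione donor and Ni-chelate acceptor beads (5X, 50 ug/mL).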
CtBP-E1A blk: blocks the CtBP interaction with E1A. AlphaScreen GST-E1A/His-CtBP binding, 1536-well; active compounds read low. activity change, % (concentration not given with the values). 340,000 tested, 0.49% active; in the data active means activity change below about -65%; inconclusive means mostly about -30% to -63%; further: on the % scale 0 is the no-effect control and ±100 the full control effect
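Protein mix (5X: 125 nM each GST-E1A, His-CtBP) was incubated with pinned compound 2 h at 37 deg C in dark, in 50 mM Tris pH 8.0 buffer with 300 mM NaCl. Glutathione donor and nickel acceptor beads followed; AlphaScreen signal read after 1 h.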
BAZ2B block: blocks human BAZ2B | Q9UIF8 | AlphaScreen BAZ2B-H3K14Ac peptide displacement | Potency, µM (top dose mostly 114 µM), without a hit: at the top dose activity change, negative = inhibition, actives largely listed as inhibitors | 360,000 tested, 4.4% active | AID 504333; further: potency means the concentration at half of the fitted maximal effect; on the % scale 0 is the no-effect control and ±100 the full control effect; nearly all actives have a fitted effect of over 60% in size
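BAZ2B 50 nM plus b-H3(5-23)K14Ac 50 nM, PBS pH 7.4/0.01% Tween-20, 30 min RT; compound added (max 110 uM), 30 min RT; streptavidin donor/Ni-chelate acceptor beads 10 ug/mL final, 20 min dark; AlphaScreen read.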
G9a block: inhibitors of human histone lysine methyltransferase G9a | Q96KQ7 | G9a H3K9 monomethylation, AlphaScreen, 2 h | Potency, µM (series often up to 102 µM), for inactives: top-dose activity, negative = inhibition, most hits filed as inhibitors | 350,000 tested, 8.8% active | AID 504332; further: potency means the concentration at half of the fitted maximal effect; on the % scale 0 is the no-effect control and ±100 the full control effect; nearly all actives have a fitted effect of over 75% in size
Target sequence (Q96KQ7 913-1193 limits assumed): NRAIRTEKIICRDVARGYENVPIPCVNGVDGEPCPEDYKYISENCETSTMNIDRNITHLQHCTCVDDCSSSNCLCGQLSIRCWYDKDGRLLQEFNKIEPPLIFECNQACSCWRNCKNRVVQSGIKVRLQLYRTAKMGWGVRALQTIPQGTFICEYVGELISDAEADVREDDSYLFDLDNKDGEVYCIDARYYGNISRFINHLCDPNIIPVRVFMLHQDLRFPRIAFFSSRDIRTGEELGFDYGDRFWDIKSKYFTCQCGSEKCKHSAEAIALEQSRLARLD
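Quantitative HTS format: methyltransferase activity on a biotin-tagged H3K9 peptide is measured by AlphaScreen, using a rabbit anti-monomethyl-H3K9 antibody with streptavidin donor and anti-IgG acceptor beads. Final levels are 20 nM enzyme, 500 nM peptide, 20 uM SAM; 2 h RT.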
JMJD2A Tudor: blocks the human JMJD2A Tudor domain. O75164. AlphaScreen JMJD2A-Tudor / H3K4me3 peptide binding. Potency, µM (highest dose often 114 µM), inactives show at the top dose activity change, negative = inhibition, actives largely listed as inhibitors. 390,000 tested, 4.4% active. AID 504339; further: potency means the concentration at half of the fitted maximal effect; on the % scale 0 is the no-effect control and ±100 the full control effect; nearly all actives have a fitted effect of over 50% in size
The depositor's hits bear a star; u = inconclusive; x = not tested or not shown; [ ] = dose if it differs, or a comment. Unless noted, the call rests on the fitted dose curve; in most records, active means well fitted inhibition curve with a large enough effect; inconclusive means small, poorly fitted or top-dose-only effect; inactive means no such curve, though single readings can be large or run the other way.

SMILES	HP1b binding inh	Six1-Eya2 blk	CtBP-E1A blk	BAZ2B block	G9a block	JMJD2A Tudor
CCN(C(=O)c1cc2c(Cl)nc3ccccc3c2s1)c1cccc(Cl)c1	27%	x	x	-4%	-1%[59 µM]	-6%
Cc1ccc(NC(=O)CSc2ccc(-c3ccco3)nn2)cc1	8%	2	-3	-1%	40µM*	-8%
CCOc1ccc2nc(NC(=O)c3cnc(C)cn3)sc2c1	35%	-6	-10	-1%	45µM*	-18%
O=C(CSc1nnc(-c2cccnc2)s1)Nc1ccc(C(=O)O)cc1	16%	1	0	-12%	14µM*	-25%
Cc1cc(CN2CCN(c3cccc(C)c3C)CC2)cs1	77%	x	x	0%	-2%[59 µM]	-15%
CN(C)CCCNC(=O)c1ccccn1	7%	5	1	-5%	8%	-16%
O=C(N/N=C/c1ccccc1O)C(=O)Nc1ccccn1	54%	-88*	x	u	-4%	u
O=[N+]([O-])c1ccc(NN=Cc2cccc(O)c2)nc1	-15%	-4	-7	x	x	-24%
Cc1ncsc1CCOC(=O)c1cccnc1	16%	3	7	50µM*	u	u
Cc1nc(NC(=O)c2ccccc2)sc1-c1csc(Nc2ccc(F)cc2)n1	x	x	x	u	32µM*	x
COc1ccc(S(=O)(=O)NCc2ccc3c(c2)CCN3C(C)=O)cc1OC	18%[57 µM]	x	x	0%	9%[59 µM]	-16%
CCCCn1c(=O)[nH]c(=O)c2c1nc(-c1ccc(-c3ccccc3)cc1)n2C	49%	22	6	1%	40µM*	-7%
NC(=S)NN=C1C2CC3CC(C2)CC1C3	-24%	1	13	-11%	14µM*	-17%
C[C@@H]1C=C(C(=O)O)O[C@H](OCc2ccc(CO)cc2)C1	23%	-3	-5	-38%	-126%[59 µM]	-14%
Cc1ccc(NC(=O)CSc2nc3ccccc3n2CC(=O)N(C)C2CCCCC2)cc1C	35%	x	x	u	7%[59 µM]	0%
CCN(CC)S(=O)(=O)c1ccc(OC)c(NC(=O)C2CC(=O)N(c3ccc4c(c3)OCCO4)C2)c1 (stereo not drawn)	13%	0	-11	-13%	x	-18%
Cc1ccc(-c2cc(C(=O)OCC(=O)N(C)C3CCS(=O)(=O)C3)c3ccccc3n2)o1 (stereo not drawn)	-4%	0	0	-19%	4µM*	79µM*
O=C(Nc1nc2ccccc2n1CCN1CCCC1)C1CCCCC1	15%	0	0	50µM*	9%[12.7 µM]	-26%
C=CCOC(=O)C1=C(C)NC(SCC(=O)N(CC)CC)=C(C#N)C1c1ccco1 (stereo not drawn)	22%	0	7	-1%	u	3%
O=C(CNC(=O)c1ccncc1)N/N=C/c1ccc(O)cc1O	43%	-90*	x	u	0%	u
COc1ccc(CN2CCNC(=O)C2CC(=O)NC2CCC2)c(OC)c1 (stereo not drawn)	18%	-1	-1	-13%	-18%	-8%
COc1ccc2c(c1)c1c(c(=O)n(Cc3ccccc3)c(=O)n1CC(=O)Nc1ccccc1OC)n2C	2%	x	x	-6%	-7%[59 µM]	-10%
Cc1cc(C)cc(OCC(=O)N(Cc2ccc(N(C)C)cc2)C2CCS(=O)(=O)C2)c1 (stereo not drawn)	u	0	-2	40µM*	-113%[59 µM]	63µM*
Cc1ccc(N(CC(=O)NCCc2ccc(Cl)cc2)S(=O)(=O)N(C)C)cc1	94%	x	x	22%	25%[59 µM]	-4%
COc1ccc(S(=O)(=O)N2CCOCC2)cc1C(=O)NCC(c1ccccc1)c1ccccc1	23%	-10	2	x	x	-2%
SMILES	HP1b binding inh	Six1-Eya2 blk	CtBP-E1A blk	BAZ2B block	G9a block	JMJD2A Tudor
COc1ccccc1OCc1nnc(SCC(=O)N2CCCCC2)n1-c1ccccc1	40%	1	2	2%	-20%[59 µM]	2%
COc1ccc(-c2cn3nc(N4CCC(C(=O)Nc5ccccc5OC)CC4)sc3n2)cc1	24%	x	x	-1%	-41%[59 µM]	-13%
Cc1ccc(S(=O)(=O)CCC(=O)Nc2nc(-c3ccccn3)cs2)cc1	44%	u	-73*	u	15%[12.7 µM]	89µM*
Oc1ccc2oc3c(c2c1C=NCc1ccncc1)CCCC3	31%	0	-8	70%	71µM*	-6%
CCOC(=O)c1sc(N2C(=O)c3oc4cc(C)c(C)cc4c(=O)c3C2c2ccc(C)cc2)nc1C (stereo not drawn)	82%	x	x	3%	43%[59 µM]	-2%
O=C1N=c2ccc(Br)cc2=C1c1sc(=S)n(NS(=O)(=O)c2ccccc2)c1O	u	-8	2	20µM*	16µM*	50µM*
O=c1cnc(-c2ccc(Cl)cc2)cn1O	1%	-3	x	u	2%	89µM*
CN(C)C(=S)c1ccc(N(C)C)cc1	u	1	2	u	7.9µM*	-22%
N#CC(C#N)=C1C=CC=CN1/C(=C\c1ccccc1)C(=O)c1cccs1	-12%	-22	-25	-9%	1.1µM*	u
COc1ccc(N2CC(C(=O)Nc3nnc(SCC(=O)c4ccccc4)s3)CC2=O)cc1 (stereo not drawn)	11%	1	13	-2%	13µM*	-16%
COC(=O)c1ccc(NC(=O)CCn2cnnn2)c(C)c1	31%	x	x	-16%	7%[59 µM]	5%
Oc1ccc(N=Nc2ccc3c(c2)OCCO3)c(O)c1	-35%	-21	-5	u	u	40µM*
CC(C)(C)OC1NS(=O)(=O)OCC1NCOC(Cl)(Cl)Cl (stereo not drawn)	7%	-7	-6	50µM*	32µM*	79µM*
CCOc1ccc(Cl)cc1S(=O)(=O)N1CCN(c2ccc(C)c(C)c2)CC1	-5%	-11	0	-34%	-42%[59 µM]	u
CC(=O)c1ccc(NC(=O)CSc2ccc(-c3ccco3)nn2)cc1	27%	-10	0	-20%	u	-12%
N#Cc1c(SCC(=O)Nc2nc3ccccc3s2)sc2c(O)cc(=O)[nH]c12	u	-20	-23	45µM*	u	8.9µM*
O=C(COC(=O)C12CC3CC(CC(C3)C1)C2)Nc1ccc2[nH]c(=O)[nH]c2c1	32%	11	3	-27%	8%	-10%
Cc1sc2ncn(CC(=O)Nc3cccc(C(F)(F)F)c3)c(=O)c2c1S(=O)(=O)N1CCC(C)CC1	14%	x	x	2%	-2%[59 µM]	-4%
CCC(c1ccc(O)c(O)c1)C(CC)c1ccc(O)c(O)c1 (stereo not drawn)	u	-8	-10	x	x	79µM*
